Measured values published in the supplement of paper PMC6555819.

Test system: VDR:RXRa (NR concentration 270 nM, RXRa partner concentration 90 nM)
Assay: PBM binding z-score (relative to random genomic background probes); higher = stronger binding; sequences stand for … in GC…GCGATTGACAGCGTAGAATGAAGG
Procedure: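 Protein-binding microarray (Agilent 4x180K custom design, double-stranded 60-nt probes: 5' GC cap, 34-nt variable region, 24-nt constant primer region; full probe sequence given). Purified or IVT nuclear receptor:RXRα heterodimers (3:1 NR:RXRα, mostly 270:90 nM) or homodimers were incubated for 1 h in PBS with 2% milk and no ligand, then detected with Alexa488 antibodies. Fluorescence from o1-orientation probes (~5 replicates averaged) was converted to z-scores against 500 random hg19 background probes. Variable regions are seed direct-repeat (DR0–DR5) sites, all their single-nucleotide variants and half-site ablations.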

| Sequence | PBM binding z-score |
| --- | --- |
| CGACCTAGGTCAGAACAGGACAGTGAAGGATGAT | 1.05 |
| TAGCCTAGGTCATGGGCCAGAATACCACGCGAAC | 1.91 |
| CACACTAGGTCACGAAAGGTCAAAGTCGAATGAC | 7.02 |
| CCTGCTAGGTCAATGGTCAACTAAAGCAGCTCGC | 1.25 |
| CCTTACGGGTCAAGGTTATAACACGGGTGGTACG | 3.51 |
| TTACCAAGGTGAAAGGCCGTTGATGCACGCCTTG | 0.0595 |
| CCTGCTAGGTCAATGGTTAGCTAAAGCAGCTCGC | 0.802 |
| CCTCGGAGGACAACAGGAGGTCAGAGTTGCCAGA | 1.97 |
| CCACGGAGGACAACAGGAGGTCAGAGCTGCCAGA | 2.13 |
| ACTTTCGGGTCAACGAGGTTATAGCACGCGTATA | 7.85 |
| CCAGACAGCTGAGAAGGTAACTCAGCCTCGATTA | -0.312 |
| TCTTGTAGATCAAAGGTTGAGAAAGCCGAAGCCT | 0.408 |
| TATCGGAGGACACGAAGGTCAGAGCTTTCCAGAG | 2.32 |
| ATCTCTAGGTAAAGATAGTTCGGTGAATGCAAAT | 0.244 |
| GCGACTGGGGCATCAGCAGGTTACCATCACTTAA | -0.265 |
| ATACCTAGGTGATCGTGAGGTCGTTGATACTAAC | 2.66 |
| TAGACTAGGTCAGATCGGGCCAGTATACGCTATA | 0.598 |
| CCTACTGGGCCAAGGTCGTTGATCAGTCAAAGCA | 0.505 |
| GATACAGTGTCAGCTAGAGGCCAGAGTATGGAAA | -0.468 |
| TCTCGGAGGACACGCAAGGTCAGAGCTCGACATC | 2.45 |

| Sequence | PBM binding z-score |
| --- | --- |
| ATCTCTAGGCAACAAGTTCAGTGAAAGAGAGGAC | 1.82 |
| CAAACTAGGTCCCAGAGGTCAAAGTCCGTGCGTA | 5.88 |
| AGAATGAGGTTATTAAGAGCAGGGAATTGCGGTC | 2 |
| TAGAGTAGGTTAGTCGGGGCATTCAGCCAACATA | 2.52 |
| ATAAGTAGGTTAAGGGTCATTCAGGTTGGTTCGC | 5.89 |
| TTACCAAGGTGAGCTGAGGCCGTTGATCCAACTC | 0.537 |
| GCGACTGGGGCATCAGGAGGTTACCATAACTTAA | 0.558 |
| CCTAGCAGGCCAATCTGAGTCACTCAAGGCTTGA | -0.947 |
| TCATATAGGTAAACAGGTGAAAGCCCGTAAGTTA | 1.15 |
| AGAACGAGGGCACGCTGAGTTGATAGCTGAGTAG | 2.04 |
| TAGGCTAGGTCATTGGGCCAGTATAGTACGCATC | 2.03 |
| CGTCCAAGGTTAATGCTAGGTCAGTGAAAGCATT | 1.86 |
| GCTAATTGGTCAGTAAAAGGTCACACACCGGTCG | 4.07 |
| TCTAGCAGGCCAGAGGGTCACTAAAGAGGTACGG | 1.24 |
| ATGGAAAGGTCGAGGTGAGTATAGAGAAAGGGAA | 2.81 |
| TCTAGTTGGTCAAAGCTCACACACTCGAAATGCG | 0.632 |
| ATTCAAAGTTCAGGACGAGGTAACGTAAAGCACG | 3.14 |
| CGTCCAAGGTCAGAGAAGTCAGTGAATGCCGAGT | 3.15 |
| AGAACGAGGGCACGCTGAGTTGATATCAGAGTAG | 2.02 |
| CGTCCAAGGTCATAGGAGGTCAGTGACGACAGAT | 6.55 |
